Hit rate of the full screen: of about 5,500 compounds, about 2,000 (36%) were called active. Inconclusive results (about 18%) are left out. No stated cut-off is given here; in the data, active means normalized growth mostly below about 0.91 (no sharp cut-off); inconclusive means no clear call, values can overlap the other calls; inactive means mostly above about 0.92. The list shows a part of the results.
Experiment: chemical genetic growth profiling, strain panel (AID 1159580);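 further: tested at 20 µM; growth read once vehicle control cultures reached saturation at 30 °C; 1 = growth at the plate median or of vehicle wells; lower values mean less growth of the strain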
Conditions: growth OD

Measured: normalized growth

OCCN1C[C@@H](O)[C@@H](O)C(O)C1CO (stereo partly specified)
inactive: S. cerevisiae deletion strains, locus YKL009W, strain mrt4, active compounds read low 1.01 | S. cerevisiae deletion strains, locus YKL068W, active compounds read low 1.01 | S. cerevisiae deletion strains, locus YKL085W, strain MDH1 (second series), active compounds read low 1 | S. cerevisiae deletion strains, locus YKL085W, strain MDH1, active compounds read low 1 | S. cerevisiae deletion strains, locus YKL160W, strain elf1, active compounds read low 1.01 | S. cerevisiae deletion strains, locus YKL190W, strain CNB1, active compounds read low 1.02 | S. cerevisiae deletion strains, locus YKR001C, strain vps1, active compounds read low 0.999 | S. cerevisiae deletion strains, locus YKR026C, strain gcn3, active compounds read low 1.02 | S. cerevisiae deletion strains, locus YKR091W, strain srl3, active compounds read low 1 | S. cerevisiae deletion strains, locus YLL001W, strain dnm1, active compounds read low 1.02 | S. cerevisiae deletion strains, locus YLL026W, active compounds read low 1.01 | S. cerevisiae deletion strains, locus YLL041C, strain sdh2, active compounds read low 1 | S. cerevisiae deletion strains, locus YLR027C, strain aat2, active compounds read low 0.992 | S. cerevisiae deletion strains, locus YLR039C, strain RIC1, active compounds read low 0.958 | S. cerevisiae deletion strains, locus YLR058C, strain SHM2, active compounds read low 1.02 | S. cerevisiae deletion strains, locus YLR102C, strain apc9, active compounds read low 0.997 | S. cerevisiae deletion strains, locus YLR113W, strain HOG1, active compounds read low 1.04 | S. cerevisiae deletion strains, locus YLR221C, strain rsa3, active compounds read low 1.01 | S. cerevisiae deletion strains, locus YLR258W, strain gsy2, active compounds read low 1 | S. cerevisiae deletion strains, locus YLR262C, strain YPT6 (second series), active compounds read low 0.994 | S. cerevisiae deletion strains, locus YLR262C, strain YPT6, active compounds read low 1 | S. cerevisiae deletion strains, locus YLR268W, strain sec22, active compounds read low 1 | S. cerevisiae deletion strains, locus YLR320W, strain mms22, active compounds read low 1.01 | S. cerevisiae deletion strains, locus YLR330W, strain CHS5, active compounds read low 1.01 | S. cerevisiae deletion strains, locus YLR342W, strain FKS1 (second series), active compounds read low 1.01 | S. cerevisiae deletion strains, locus YLR342W, strain FKS1, active compounds read low 0.99 | S. cerevisiae deletion strains, locus YLR357W, strain rsc2, active compounds read low 1 | S. cerevisiae deletion strains, locus YLR370C, strain arc18, active compounds read low 1 | S. cerevisiae deletion strains, locus YLR371W, strain rom2, active compounds read low 0.995 | S. cerevisiae deletion strains, locus YLR384C, strain iki3, active compounds read low 1 | S. cerevisiae deletion strains, locus YLR418C, strain cdc73, active compounds read low 0.977 | S. cerevisiae deletion strains, locus YML016C, strain PPZ1, active compounds read low 1.01 | S. cerevisiae deletion strains, locus YML032C, strain rad52, active compounds read low 1.01 | S. cerevisiae deletion strains, locus YML120C, strain ndi1, active compounds read low 1.02 | S. cerevisiae deletion strains, locus YML124C, strain tub3, active compounds read low 1.01 | S. cerevisiae deletion strains, locus YMR058W, strain fet3, active compounds read low 1 | S. cerevisiae deletion strains, locus YMR078C, strain ctf18, active compounds read low 1 | S. cerevisiae deletion strains, locus YMR125W, strain sto1, active compounds read low 0.997 | S. cerevisiae deletion strains, locus YMR129W, active compounds read low 0.997 | S. cerevisiae deletion strains, locus YMR205C, strain PFK2, active compounds read low 1 | S. cerevisiae deletion strains, locus YMR223W, strain ubp8, active compounds read low 1 | S. cerevisiae deletion strains, locus YMR231W, strain pep5, active compounds read low 1 | S. cerevisiae deletion strains, locus YMR263W, strain SAP30, active compounds read low 1.02 | S. cerevisiae deletion strains, locus YMR307W, strain GAS1, active compounds read low 1.01 | S. cerevisiae deletion strains, locus YNL067W, strain RPL9B, active compounds read low 1.02 | S. cerevisiae deletion strains, locus YNL071W, strain lat1, active compounds read low 0.993 | S. cerevisiae deletion strains, locus YNL128W, strain TEP1, active compounds read low 1.02 | S. cerevisiae deletion strains, locus YNL153C, strain GIM3, active compounds read low 1.01 | S. cerevisiae deletion strains, locus YNL183C, strain NPR1, active compounds read low 0.97 | S. cerevisiae deletion strains, locus YNL209W, strain ssb2, active compounds read low 1 | S. cerevisiae deletion strains, locus YNL233W, strain BNI4, active compounds read low 1.02 | S. cerevisiae deletion strains, locus YNL248C, strain rpa49, active compounds read low 1.02 | S. cerevisiae deletion strains, locus YNL250W, strain rad50, active compounds read low 1 | S. cerevisiae deletion strains, locus YNL271C, strain bni1, active compounds read low 0.986 | S. cerevisiae deletion strains, locus YNL298W, strain CLA4, active compounds read low 0.994 | S. cerevisiae deletion strains, locus YNL307C, strain MCK1, active compounds read low 1.01 | S. cerevisiae deletion strains, locus YNL322C, strain KRE1 (second series), active compounds read low 1.02 | S. cerevisiae deletion strains, locus YNL322C, strain KRE1, active compounds read low 1.01 | S. cerevisiae deletion strains, locus YNR049C, strain mso1, active compounds read low 1 | S. cerevisiae deletion strains, locus YNR052C, strain pop2, active compounds read low 0.999 | S. cerevisiae deletion strains, locus YOL006C, strain TOP1, active compounds read low 1.04 | S. cerevisiae deletion strains, locus YOL012C, strain htz1 1.11 | S. cerevisiae deletion strains, locus YOL147C, strain pex11, active compounds read low 1 | S. cerevisiae deletion strains, locus YOR001W, strain rrp6, active compounds read low 1 | S. cerevisiae deletion strains, locus YOR061W, strain CKA2, active compounds read low 1.01 | S. cerevisiae deletion strains, locus YOR069W, strain VPS5, active compounds read low 1.01 | S. cerevisiae deletion strains, locus YOR070C, strain gyp1, active compounds read low 0.997 | S. cerevisiae deletion strains, locus YOR080W, strain dia2, active compounds read low 1.01 | S. cerevisiae deletion strains, locus YOR083W, strain WHI5, active compounds read low 1 | S. cerevisiae deletion strains, locus YOR106W, strain vam3, active compounds read low 1.03 | S. cerevisiae deletion strains, locus YOR136W, strain idh2, active compounds read low 0.998 | S. cerevisiae deletion strains, locus YOR144C, strain elg1, active compounds read low 1 | S. cerevisiae deletion strains, locus YOR184W, strain ser1, active compounds read low 1 | S. cerevisiae deletion strains, locus YOR231W, strain MKK1, active compounds read low 1.01 | S. cerevisiae deletion strains, locus YOR265W, strain rbl2, active compounds read low 0.988 | S. cerevisiae deletion strains, locus YOR270C, strain vph1, active compounds read low 1.05 | S. cerevisiae deletion strains, locus YOR290C, strain snf2, active compounds read low 1.01 | S. cerevisiae deletion strains, locus YOR316C, strain cot1, active compounds read low 0.997 | S. cerevisiae deletion strains, locus YPL051W, strain arl3, active compounds read low 1 | S. cerevisiae deletion strains, locus YPL055C, strain LGE1, active compounds read low 1.05 | S. cerevisiae deletion strains, locus YPL078C, strain atp4, active compounds read low 1.01 | S. cerevisiae deletion strains, locus YPL106C, strain sse1, active compounds read low 1.03 | S. cerevisiae deletion strains, locus YPL240C, strain hsp82, active compounds read low 1 | S. cerevisiae deletion strains, locus YPL241C, strain CIN2, active compounds read low 1.01 | S. cerevisiae deletion strains, locus YPL256C, strain CLN2, active compounds read low 1.02 | S. cerevisiae deletion strains, locus YPR119W, strain clb2, active compounds read low 0.996 | S. cerevisiae deletion strains, locus YPR141C, strain kar3, active compounds read low 1 | S. cerevisiae deletion strains, locus YPR163C, strain tif3, active compounds read low 1 | S. cerevisiae deletion strains, locus YPR167C, strain met16, active compounds read low 0.997 | S. cerevisiae deletion strains, strain wtn01, active compounds read low 1 | S. cerevisiae strains, strain wild type, active compounds read low 1.01

— PubChem BioAssay AID1159580 (chemical genetic matrix, 2015)
